Most compounds without a hit are left out; they make up all but 4.7% or so of the library.
proKLK7 act: proKLK7 zymogen activators, primary screen, biochemical, fluorescence intensity. AID 652039, 2013. purified proKLK7, EDANS-DABCYL substrate fluorescence; 100% is mature enzyme control, 0% vehicle. activation, % at 7 µM. 370,000 tested, 0.9% active;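 active means activation above the mean of all tested compounds plus 3 SD, computed per campaign excluding outliers beyond control limits, cut at about 13% in these data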
ADAM17 inh: ADAM17 inhibitors, primary screen, biochemical, QFRET; Disintegrin and metalloproteinase domain-containing protein 17 (Homo sapiens), P78536; recombinant ADAM17, EDANS/DABCYL FRET peptide cleavage; inhibition, % at 6.95 µM; 370,000 tested, 0.83% active;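 active means inhibition above the mean of compounds lying between control limits plus 3 SD, set per campaign, cut at about 8.5% in these data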;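 further: 0% = DMSO-only wells as the low control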
rCAG RNA binder: binders of r(CAG) RNA repeats, primary screen, biochemical, fluorescence; r(CAG) RNA repeat, TO-PRO-1 dye displacement fluorescence; inhibition, % at 3 µM; 370,000 tested, 1.3% active; AID 651821, 2012;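 active means inhibition above the plate cutoff, the mean of all test compounds on that plate plus 3 SD, cut at about 35% in these data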;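 further: 0% = DMSO alone and 100% = 100 µM mitoxantrone as full dye displacement; higher means more dye released from RNA so lower well fluorescence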
Pemphigus Ab inh: inhibitors of pemphigus antibody binding to DSG3, primary screen, biochemical, bead-based, flow cytometry, scFv-GFP | DSG3-coupled beads, scFv-anti-DSG3-GFP binding; stronger effect = lower value | 310,000 tested, 0.48% active | binding (percent of control), % at 10 µM | Desmoglein-3 (Homo sapiens), P32926;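 active means binding more than 3 SD below its plate's average and above zero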;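 further: hits lower antibody fragment binding to DSG3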
ADAM10 inh: human ADAM10 inhibitors, primary screen, biochemical, QFRET, HTS; 370,000 tested, 0.62% active; AID 720582, 2013; recombinant ADAM10, EDANS/DABCYL FRET peptide cleavage, 3 h; Disintegrin and metalloproteinase domain-containing protein 10 (Homo sapiens), O14672; inhibition, % at 7 µM;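 active means inhibition above a per-campaign cutoff equal to the mean of compounds falling between control-based bounds plus 3 SD, cut at about 20% in these data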;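 further: 0% = DMSO wells while the 100% control is not disclosed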
MPTP block: mitochondrial permeability transition pore inhibitors, primary screen, biochemical, isolated mouse mitochondria, absorbance | Ca2+ swelling absorbance, 30 min | inhibition, % at 10 µM | 360,000 tested, 1.4% active;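 active means inhibition of 50% or more, scaled per plate between neutral and stimulator controls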;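 further: 0% = DMSO wells given calcium and 100% = 1 mM EGTA wells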
Rh123 counter: fluorescence retest of MPTP screen hits in isolated mitochondria, single concentration | shares compounds with MPTP block | membrane potential, Rhodamine 123 fluorescence | inhibition, % at 10 µM | 5,000 tested, 78% active; in the data active means inhibition above about 22%;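 further: 0% = DMSO vehicle and 100% = positive control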
MPTP swell DR: mitochondrial permeability transition pore inhibitors, dose response, biochemical, absorbance, uHTS hits; shares compounds with MPTP block; isolated mitochondria swelling; IC50, µM; 780 tested, 58% active; in the data active means IC50 below about 20 µM
MPTP cs DR: fluorescent counter-screen in isolated mitochondria, dose response, counter-screen for MPTP inhibitor project, biochemical, fluorescence, uHTS hits | shares compounds with MPTP block | isolated mitochondria counterscreen, fluorescence read-out | IC50, µM | 780 tested, 49% active | AID 651564, 2012; in the data active means IC50 below about 80 µM
* hit, by the source's call; i = inactive; . = no result given.

SMILES | proKLK7 act | ADAM17 inh | rCAG RNA binder | Pemphigus Ab inh | ADAM10 inh | MPTP block | Rh123 counter | others
O=C(Nc1nccs1)c1cccnc1Cl | -0.1 | 1.2 | -3.0 | 96.5 | 3.0 | -0.2 | .
O=C(Nc1cccnc1Cl)c1cc(-c2cccc(O)c2)on1 | -0.8 | -0.3 | -0.2 | 88.0 | 4.5 | 81.0* | -7.1 | MPTP swell DR=>100;MPTP cs DR=>80
O=C1NC(=S)SC1=Cc1ccc(F)cc1 | -0.1 | 3.5 | 7.2 | 93.0 | 0.6 | 81.6* | 84.5*
Cc1csc2ncnc(NNC(=O)c3ccc(Cl)cc3)c12 | 0.5 | 2.9 | 0.9 | 115.5 | 17.4 | 55.2* | 38.9*
CCC(C)c1ccc(NC(=S)NCc2cccs2)cc1 (stereo not drawn) | 0.2 | 4.8 | 5.2 | 100.5 | 7.1 | 97.3* | 85.2*
COc1ccc(O)c(/C=C2/SC(=S)N(Cc3ccccc3)C2=O)c1 | -0.2 | -3.1 | 19.0 | 92.6 | -7.1 | 1.8 | .
COc1cc(NC(=O)c2cc(-c3cccc(O)c3)on2)cc(OC)c1OC | -0.2 | -3.4 | 5.5 | 91.9 | 1.9 | 110.5* | 13.9 | MPTP swell DR=2.56*;MPTP cs DR=>80
COC(=O)C1=C(C)N(Cc2ccccc2C(F)(F)F)C(=NCc2cccc(C(F)(F)F)c2)NC1c1cccc(Cl)c1 (stereo not drawn) | -0.3 | 1.1 | 3.4 | . | 1.1 | . | .
Cc1ccccc1Cn1c(C)nc2ccccc21 | -0.2 | -1.5 | -4.2 | 115.7 | 1.2 | 101.2* | 89.0*
Cc1[nH]c2ccccc2c1CC(=O)Nc1ccc(Nc2cccnc2)c(Br)c1 | 0.5 | -0.2 | 11.5 | . | 1.6 | . | .
CN(C)CCCN1c2ccccc2Sc2ccc(C(F)(F)F)cc21 | 1.4 | -9.1 | 2.5 | 103.8 | -16.9 | 101.6* | -21.4
NC(=O)c1ccc(NC(=O)CSc2nnc(-c3ccccc3)n2-c2ccccc2)cc1 | 0.4 | -1.4 | 2.9 | . | -0.1 | . | .
C#Cc1ccc([C@H]2C=C(C(=O)NCc3ccccc3)O[C@@H](OCC)[C@@H]2CCCO)cc1 | 0.2 | 0.1 | -4.9 | 106.0 | 0.6 | -0.9 | .
O=C(Cn1cc2c(n1)CCCC2)NCc1cccnc1 | -0.1 | 0.0 | 1.2 | 106.6 | 3.3 | -0.6 | .
Cc1ccccc1C(=O)N[C@H](C(=O)N1CCC[C@H]1C(=O)NCCc1ccccc1Cl)c1ccccc1 | 0.7 | -5.2 | 0.1 | . | -7.2 | . | .
OCCN1CCN(CCCN2c3ccccc3Sc3ccc(C(F)(F)F)cc32)CC1 | 1.0 | -4.5 | -0.9 | . | -17.6 | 86.0* | -18.1
C=CCn1c(=N)c(C#N)cc2c(=O)n3ccccc3nc21 | 11.4 | -237.0 | 4.1 | 95.7 | i | -0.6 | .
O=c1[nH]c(=S)[nH]c2c1C(c1ccc(F)cc1)OC(CCc1ccccc1)C2 (stereo not drawn) | 0.2 | -2.4 | 12.0 | . | 4.2 | 0.0 | .
S=C(NCCc1ccc(Cl)cc1)NC1CCCCC1 | 0.3 | -0.5 | -3.8 | . | -3.2 | 34.2 | .
CCOc1ccc(N2C(=O)C3C4C=CC([C@H]5CC45)[C@@H]3C2=O)cc1 (stereo partly drawn) | 0.3 | 0.5 | -5.2 | 94.3 | 6.5 | -0.2 | .
NS(=O)(=O)c1ccc(NC(=O)Nc2ccc(Cl)cc2)cc1 | 0.5 | 2.8 | 8.3 | 110.4 | 19.2 | 77.0* | 84.8*
Cc1cc(OC(=O)c2c(C)cc(OC(=O)c3c(C)cc(O)cc3O)cc2O)cc(O)c1C(=O)O | -0.2 | -5.2 | 68.8* | 97.3 | -7.2 | 71.9* | 67.5*
CCN(Cc1ccccc1)S(=O)(=O)c1ccc(C(=O)N(CCCN(C)C)c2nc3cc4c(cc3s2)OCCO4)cc1 | -2.5 | 1.6 | 6.0 | 110.6 | 2.8 | 58.8* | -14.2
CC(=O)Nc1ccc(N2CCOCC2)c([N+](=O)[O-])c1 | 0.1 | 0.1 | -0.9 | 102.8 | -1.4 | -0.5 | .
Cc1ccc(S(=O)(=O)C(C#N)c2nc3ccccc3nc2N2CCCC2)cc1 (stereo not drawn) | -21.9 | -411.3 | 11.8 | 147.8 | i | -4.6 | .
SMILES | proKLK7 act | ADAM17 inh | rCAG RNA binder | Pemphigus Ab inh | ADAM10 inh | MPTP block | Rh123 counter | others
O=c1/c(=C\c2cccn2-c2ccccc2)sc2nc3ccccc3n12 | 0.6 | -3.8 | 1.4 | 111.8 | 5.6 | -0.7 | .
O=C(Nc1ccc(OC(F)(F)F)cc1)Oc1ccccc1N1CCCCC1 | 0.6 | -1.9 | 0.8 | 99.4 | -2.0 | 82.5* | 88.8*
Cc1cc(Br)cc(/C=N/NC(=O)c2ccc3c(c2)OCO3)c1O | -8.4 | -5.1 | 12.8 | 101.7 | -3.9 | 65.2* | 49.1*
Cc1ccc(C(=O)Nc2ccc(Cc3ccncc3)cc2)cc1[N+](=O)[O-] | -0.2 | -1.4 | -3.0 | 100.8 | 3.3 | 99.1* | 64.2*
COc1ccc2[nH]c3c(c2c1)CCN1C(=O)C(CC(=O)NCCC2=CCCCC2)C[C@H](C(=O)N2CCCCC2)[C@@]31CCc1ccccc1 (stereo partly drawn) | 0.2 | -2.5 | 5.4 | 100.2 | -2.8 | 1.4 | .
O=C(NCc1csc2ccc(Cl)cc12)Nc1ccccc1 | 0.7 | 2.8 | 4.6 | . | 6.3 | 84.7* | 74.8*
O=C(NC1CCCC1)[C@@H]1CCCN1C(=O)[C@@H](NC(=O)N1CCOCC1)c1ccccc1 | -0.3 | 1.3 | 1.7 | . | -1.6 | . | .
O=C(Nc1ccc(Cl)c(Cl)c1)Nc1ccc(Br)cc1F | 0.4 | 3.0 | 5.9 | 109.2 | 6.9 | 99.8* | 73.9*
CC(C)(C)n1nc(C2CC2)c(Br)c1NC(=O)c1ccc(Cl)cc1 | -0.8 | -5.5 | 1.2 | . | -4.8 | . | .
O=C(C(=O)N1CCC(CNC(=O)C2COc3ccccc3O2)CC1)c1cc2ccccc2o1 (stereo not drawn) | 0.6 | 1.8 | 3.7 | . | 3.7 | . | .
Cc1ccc(S(=O)(=O)N/N=C/c2cc([N+](=O)[O-])ccc2O)cc1[N+](=O)[O-] | 0.4 | -4.7 | 29.7 | 92.2 | -4.1 | 72.0* | 60.4*
N#Cc1ccc(-c2nc3ccc(Br)cn3c2Cc2ccsc2)cc1 | 0.1 | -0.7 | 14.8 | . | -7.3 | -0.1 | .
